PubChem BioAssay (NCI)
The panel holds about 83,000 compounds, 20% with a hit somewhere; the sample as a whole holds those more often.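 Values shown are percent growth following 48 h exposure of cells in 96-well plates to a single concentration of compound; below 10 was considered active.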 Unmarked numbers belong to inactive results. The source made the active and inactive calls.

Tests used:
Experiment in all cases: NCI-60 one-dose screen, 48 h (100 = growth as untreated, 0 = no growth, -100 = all killed)
Settings in all cases: 10 µM unless noted
HCT-15 colon = tested on: HCT-15 colon
HT29 colon = tested on: HT29 colon
SNB-75 CNS = tested on: SNB-75 CNS
SNB-19 CNS = tested on: SNB-19 CNS
U251 CNS = tested on: U251 CNS
PC-3 prostate = tested on: PC-3 prostate
SK-MEL-5 melanoma = tested on: SK-MEL-5 melanoma
LOX IMVI melanoma = tested on: LOX IMVI melanoma
SK-MEL-28 melanoma = tested on: SK-MEL-28 melanoma
SK-MEL-2 melanoma = tested on: SK-MEL-2 melanoma
EKVX NSCLC = tested on: EKVX NSCLC
SN12C renal = tested on: SN12C renal
UO-31 renal = tested on: UO-31 renal
TK-10 renal = tested on: TK-10 renal
ACHN renal = tested on: ACHN renal
CAKI-1 renal = tested on: CAKI-1 renal
CCRF-CEM leukemia = tested on: CCRF-CEM leukemia
MOLT-4 leukemia = tested on: MOLT-4 leukemia
UACC-62 melanoma = tested on: UACC-62 melanoma
A498 renal = tested on: A498 renal

Row | Compound | growth (HCT-15 colon) | growth (HT29 colon) | growth (SNB-75 CNS) [%] | growth (SNB-19 CNS) [%] | growth (U251 CNS) [%] | growth (PC-3 prostate) [%] | growth (SK-MEL-5 melanoma) | growth (LOX IMVI melanoma) | growth (SK-MEL-28 melanoma) | growth (SK-MEL-2 melanoma) [%] | growth (EKVX NSCLC) | growth (SN12C renal) | growth (UO-31 renal) | growth (TK-10 renal) | growth (ACHN renal) | growth (CAKI-1 renal) | growth (CCRF-CEM leukemia) | growth (MOLT-4 leukemia) | growth (UACC-62 melanoma) [%] | growth (A498 renal) [%]
1 | CC(=O)CCC(=O)OCc1cc(=O)c(O)co1 | 98.2% | 101% | 104 | 104 | 107 | 98.7 | 105% | 94.6% | 98.1% | 113 | 109% | 104% | 97.1% | 98.5% | 101% | 102% | 98% | 102% |  | 
2 | COc1cc2oc(-c3cccc(C(=O)Nc4ccccc4)c3)cc(=O)c2c(O)c1OC | 92.8% | 54.2% | 21.8 | 57.7 | 36.9 | 71 | 71.7% | 88.1% | 87.4% | 65 | 97.9% | 74.8% | 59.7% | 60.8% | 58% | 48.9% | 100% | 99.7% |  | 
3 | COc1cc(C2C3CC4CCCC[C@H]4N3[C@@]3(C(=O)Nc4cc(Cl)ccc43)C2C(=O)c2nc3ccccc3[nH]2)cc(OC)c1OC (stereo partly specified) | 43.3% | 35.6% | 78.8 | 72.5 | 56.7 | 43.7 | 64.6% | 58.8% | 82.4% | 80.5 | 48.6% | 63.2% | 34.8% | 68.8% | 56.9% | 30.6% | 42.2% | 14% |  | 
4 | CN1C(=O)NC(c2ccc3c(c2)OCO3)C=C1c1ccccc1 (stereo unspecified) | 77.8% | 84.2% | 80.2 | 92.5 | 72 | 102 | 99% | 96.5% |  |  | 95.4% | 89% | 64.7% | 85% | 105% | 82.8% | 87.2% | 94.3% | 89.8 | 
5 | O=C(/C(=C\c1ccc([N+](=O)[O-])cc1)S(=O)Cc1ccc(Cl)cc1)c1ccc(Cl)cc1 (stereo unspecified) | 34.8% | 16.5% | 93 | 71.6 | 53.6 | 66.9 | 90.7% | 40.5% | 86.8% | 94.6 | 98.5% |  | 70.4% | 91.9% | 64.6% | 83.8% | 22% | 25.1% |  | 77.4
6 | Cn1cc(-c2csc(-c3c[nH]c4ccccc34)n2)c2ccnc(Cl)c21 | -8.86% (active) | 27.9% | 77.7 | 94 | 48.6 | 56 | 50% | 82.6% | 85.1% | 94.4 | 79.6% | 76.5% | 49.3% | 77.4% | 54.2% | 66.1% | 57.4% |  |  | 53.8
7 | COc1ccc(/C=N/NC(=O)c2cnn3c2NC(c2ccccc2)C3)cc1OC (stereo unspecified) | 41.8% | 14% | 51.6 | 62.6 | 54.4 | 56.9 | 66.7% | 56.5% | 78% | 41.9 | 87.2% | 81.8% | 78.9% | 75.6% | 82.6% | 56.1% | 66.7% | 50.3% |  | 
8 | C=C1C(=O)O[C@H]2[C@H]1CC/C(CNC(=O)/C=C/c1cccc(OC)c1)=C\CC[C@@]1(C)O[C@@H]21 | -44.7% (active) | -36.7% (active) | 90.1 | 55.5 | 47.3 | 36 | 67.8% | 0.442% (active) | -48.7% (active) | 55.6 | -20.2% (active) | 6.02% (active) | -94.6% (active) | -37.7% (active) | -79.7% (active) | -71.9% (active) | 1.02% (active) | -3.23% (active) |  | 
9 | COc1cc2nc(-c3ccc(Cl)cc3)cc(OCCCN3CCOCC3)c2cc1OC | 19.2% | 22.3% | 37.5 | 73.5 | 47.3 | 54 | -52.6% (active) | -56% (active) | 60.1% | 73.1 | 55.7% | 38.4% | 59.6% | 97.9% | 40.6% | -12% (active) | 61.4% | 56.4% |  | 
